Where two headings read alike, the source gives them in different places.
What was measured:
Set-up in all cases: species or system human, MV4-11 + K-562 + COLO205 + SK-N-BE2 + OVCAR-8
[1] = system: CIT; conditions: read-out: apparent Kd, n = 1
[2] = system: CSNK1D; conditions: read-out: apparent Kd, n = 1
[3] = system: CSNK1E; conditions: read-out: apparent Kd, n = 1
[4] = system: MAPK14; conditions: read-out: apparent Kd; compound concentrations: 100 nM and 1000 nM (sheet 'Samples'), CATDS: 0.21797862519498301; n = 1
[5] = system: MAPKAPK2; conditions: read-out: apparent Kd, n = 1
[6] = system: CLK1; conditions: read-out: apparent Kd; compound concentrations: 100 nM and 1000 nM (sheet 'Samples'), CATDS: 7.5926373911313003E-2; n = 1
[7] = system: CLK4; conditions: read-out: apparent Kd; compound concentrations: 100 nM and 1000 nM (sheet 'Samples'), CATDS: 5.3158030493379999E-2; n = 1
[8] = system: CSNK1G1; conditions: read-out: apparent Kd; compound concentrations: 100 nM and 1000 nM (sheet 'Samples'), CATDS: 3.9062620233065198E-2; n = 1
[9] = system: CSNK2A1;CSNK2A3; conditions: read-out: apparent Kd; compound concentrations: 100 nM and 1000 nM (sheet 'Samples'), CATDS: 3.8692946827206802E-2; n = 1
[10] = system: DYRK1A; conditions: read-out: apparent Kd; compound concentrations: 100 nM and 1000 nM (sheet 'Samples'), CATDS: 3.9869758928983597E-2; n = 1
[11] = system: EIF2AK1; conditions: read-out: apparent Kd; compound concentrations: 100 nM and 1000 nM (sheet 'Samples'), CATDS: 5.2303665150266299E-2; n = 1
[12] = system: GAK; conditions: read-out: apparent Kd; compound concentrations: 100 nM and 1000 nM (sheet 'Samples'), CATDS: 7.9054270069147406E-2; n = 1
[13] = system: MAPK10; conditions: read-out: apparent Kd; compound concentrations: 100 nM and 1000 nM (sheet 'Samples'), CATDS: 6.4300767582532795E-2; n = 1
[14] = system: MAPK8; conditions: read-out: apparent Kd; compound concentrations: 100 nM and 1000 nM (sheet 'Samples'), CATDS: 0.19867179384424899; n = 1
[15] = system: MAPK9; conditions: read-out: apparent Kd; compound concentrations: 100 nM and 1000 nM (sheet 'Samples'), CATDS: 7.8815653035512301E-2; n = 1
[16] = system: NUAK1; conditions: read-out: apparent Kd; compound concentrations: 100 nM and 1000 nM (sheet 'Samples'), CATDS: 4.4301419887818799E-2; n = 1
[17] = system: PIP4K2C; conditions: read-out: apparent Kd; compound concentrations: 100 nM and 1000 nM (sheet 'Samples'), CATDS: 4.1544409686620098E-2; n = 1
[18] = system: PTK2B; conditions: read-out: apparent Kd; compound concentrations: 100 nM and 1000 nM (sheet 'Samples'), CATDS: 4.7862573300624302E-2; n = 1
[19] = system: PTK2; conditions: read-out: apparent Kd; compound concentrations: 100 nM and 1000 nM (sheet 'Samples'), CATDS: 4.8653444665563698E-2; n = 1
[20] = system: RPS6KA1; conditions: read-out: apparent Kd; compound concentrations: 100 nM and 1000 nM (sheet 'Samples'), CATDS: 4.3998663303794899E-2; n = 1
[21] = system: TNK1; conditions: read-out: apparent Kd; compound concentrations: 100 nM and 1000 nM (sheet 'Samples'), CATDS: 9.9368831187406595E-2; n = 1
[22] = system: TTK; conditions: read-out: apparent Kd; compound concentrations: 100 nM and 1000 nM (sheet 'Samples'), CATDS: 7.5031677714786096E-2; n = 1
[23] = system: CSNK1A1; conditions: read-out: apparent Kd; compound concentrations:100 nM and 1000 nM (sheet 'Samples'); n = 1
[24] = system: DDR1; conditions: read-out: apparent Kd; compound concentrations:100 nM and 1000 nM (sheet 'Samples'); n = 1
[25] = system: MAPK11; conditions: read-out: apparent Kd; compound concentrations:100 nM and 1000 nM (sheet 'Samples'); n = 1
[26] = system: NLK; conditions: read-out: apparent Kd; compound concentrations:100 nM and 1000 nM (sheet 'Samples'); n = 1
[27] = system: PRKCA; conditions: read-out: apparent Kd; compound concentrations:100 nM and 1000 nM (sheet 'Samples'); n = 1
[28] = system: PRKD2; conditions: read-out: apparent Kd; compound concentrations:100 nM and 1000 nM (sheet 'Samples'); n = 1
[29] = system: PRKD3; conditions: read-out: apparent Kd; compound concentrations:100 nM and 1000 nM (sheet 'Samples'); n = 1
[30] = system: RIPK2; conditions: read-out: apparent Kd; compound concentrations:100 nM and 1000 nM (sheet 'Samples'); n = 1
[31] = system: SIK3; conditions: read-out: apparent Kd; compound concentrations:100 nM and 1000 nM (sheet 'Samples'); n = 1
[32] = system: TNIK; conditions: read-out: apparent Kd; compound concentrations:100 nM and 1000 nM (sheet 'Samples'); n = 1
[33] = compound concentrations:100 nM and 1000 nM (sheet 'Samples')

## Fc1ccc(-c2nn3cccc(F)c3c2-c2ccncc2)cc1 [GW475620X]
[1]; compound concentrations: 100 nM and 1000 nM (sheet 'Samples'), CATDS: 0.166280456271373
  potency estimated from few doses: 1690 nM
[2]; compound concentrations: 100 nM and 1000 nM (sheet 'Samples'), CATDS: 0.24593653580007899
  potency estimated from few doses: 751 nM
[3]; compound concentrations: 100 nM and 1000 nM (sheet 'Samples'), CATDS: 0.167544749669055
  potency estimated from few doses: 1660 nM
[4]
  potency estimated from few doses: 934 nM
[5]; compound concentrations: 100 nM and 1000 nM (sheet 'Samples'), CATDS: 0.22915733614063999
  potency estimated from few doses: 851 nM

## CCCN1CCC=C(c2ccc(Nc3nc(Nc4ccccc4C(N)=O)c4cc[nH]c4n3)c(C)c2)C1 [GSK994854A]
[6]
  potency estimated from few doses: 392 nM
[7]
  potency estimated from few doses: 801 nM
[2]; compound concentrations: 100 nM and 1000 nM (sheet 'Samples'), CATDS: 3.8251361436103803E-2
  potency estimated from few doses: 2010 nM
[3]; compound concentrations: 100 nM and 1000 nM (sheet 'Samples'), CATDS: 3.6903644151272202E-2
  potency estimated from few doses: 2300 nM
[8]
  potency estimated from few doses: 1870 nM
[9]
  potency estimated from few doses: 1930 nM
[10]
  potency estimated from few doses: 1740 nM
[11]
  potency estimated from few doses: 831 nM
[12]
  potency estimated from few doses: 365 nM
[13]
  potency estimated from few doses: 535 nM
[14]
  potency estimated from few doses: 94 nM
[15]
  potency estimated from few doses: 367 nM
[16]
  potency estimated from few doses: 1270 nM
[17]
  potency estimated from few doses: 1530 nM
[18]
  potency estimated from few doses: 1030 nM
[19]
  potency estimated from few doses: 989 nM
[20]
  potency estimated from few doses: 1290 nM
[21]
  potency estimated from few doses: 250 nM
[22]
  potency estimated from few doses: 400 nM

## Cl.Nc1nccc(-c2c(-c3ccc(F)cc3)ncn2C2CCNCC2)n1 [SB-220025-A]
[1]; [33]
  potency estimated from few doses: 815 nM
[23]
  potency estimated from few doses: 19.8 nM
[2]; [33]
  potency estimated from few doses: 1.63 nM
[3]; [33]
  potency estimated from few doses: 2.51 nM
[24]
  potency estimated from few doses: 1350 nM
[25]
  potency estimated from few doses: 689 nM
[5]; [33]
  potency estimated from few doses: 3.23 nM
[26]
  potency estimated from few doses: 324 nM
[27]
  potency estimated from few doses: 2370 nM
[28]
  potency estimated from few doses: 956 nM
[29]
  potency estimated from few doses: 1420 nM
[30]
  potency estimated from few doses: 68.3 nM
[31]
  potency estimated from few doses: 1140 nM
[32]
  potency estimated from few doses: 1610 nM

— PMC11062922 (Nature Chemical Biology, 2023)
